Bcl-xL primary: blocks human Bcl-xL binding to Bim BH3 peptide. Q07817. GST-Bcl-xL / FITC-Bim BH3 peptide fluorescence polarization. inhibition, % at 10.9 µM. 320,000 compounds, 0.7% hits. AID 2129;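 active = inhibition above the mean of all tested compounds plus 3 SD, cutoff set per campaign, cut at about 30% in these data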;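 note: inhibitors lower millipolarization by displacing the labeled peptide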
Target sequence (Q07817 whole entry, looked up): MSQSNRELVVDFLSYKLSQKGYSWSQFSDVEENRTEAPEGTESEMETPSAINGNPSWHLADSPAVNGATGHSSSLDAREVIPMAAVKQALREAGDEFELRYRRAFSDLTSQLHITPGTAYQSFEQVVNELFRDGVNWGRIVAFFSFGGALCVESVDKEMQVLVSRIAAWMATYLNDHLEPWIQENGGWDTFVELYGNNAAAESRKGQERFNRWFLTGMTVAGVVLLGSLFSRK
Mcl-1 Bim block: disrupts Bim peptide binding to human Mcl-1; Q07820; Bead-based flow cytometry, Bim peptide-Mcl-1 binding; inhibition, % at 10 µM; 190,000 compounds, 0.1% hits; in the data active = inhibition above about 40%
Mcl1 Bid PPI: disrupts binding of human Mcl-1 to Bid peptide; 220,000 compounds, 0.97% hits; TR-FRET Mcl-1/Bid-Dy647 peptide binding, 1536-well; Q07820; AID 1021; inhibition, % at 21.7 µM;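 active = compounds that cut the binding signal by more than half at the single screening dose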;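 note: His-tagged Mcl-1 with europium anti-His antibody binding Bid BH3 peptide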
Mcl1 Noxa PPI: Mcl-1/Noxa interaction inhibition. Q07820. TR-FRET Mcl-1/Noxa peptide binding, 2 h. inhibition, % at 21.7 µM. 220,000 compounds, 1.5% hits. AID 1022;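 active = compounds that cut the protein-peptide binding signal by more than 50% relative to plate controls in a single-dose test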;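 note: His-tagged Mcl-1 with rhodamine Noxa BH3 peptide and terbium anti-His antibody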
MCL1 BIM primary: inhibitors of human MCL1 binding to BIM-BH3 peptide. GST-MCL1 / FITC-Bim-BH3 fluorescence polarization. 320,000 compounds, 0.68% hits. AID 2057. Q07820. inhibition, % at 10.9 µM;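 active = inhibition above the mean inhibition of all tested compounds plus 3 SD, set per campaign, cut at about 40% in these data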;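 note: higher means more loss of mP so more displacement of Bim peptide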
GLD-1 RNA inh: GLD-1-TGE RNA interaction inhibition (C. elegans) | Q17339 | purified GLD-1 + fluorescein TGE RNA, fluorescence polarization | inhibition, % at 5.96 µM | 320,000 compounds, 0.44% hits;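 active = percent inhibition above a per-plate cutoff, the plate mean of test compounds plus 3 SD, cut at about 30% in these data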
Target sequence (Q17339 whole entry, looked up): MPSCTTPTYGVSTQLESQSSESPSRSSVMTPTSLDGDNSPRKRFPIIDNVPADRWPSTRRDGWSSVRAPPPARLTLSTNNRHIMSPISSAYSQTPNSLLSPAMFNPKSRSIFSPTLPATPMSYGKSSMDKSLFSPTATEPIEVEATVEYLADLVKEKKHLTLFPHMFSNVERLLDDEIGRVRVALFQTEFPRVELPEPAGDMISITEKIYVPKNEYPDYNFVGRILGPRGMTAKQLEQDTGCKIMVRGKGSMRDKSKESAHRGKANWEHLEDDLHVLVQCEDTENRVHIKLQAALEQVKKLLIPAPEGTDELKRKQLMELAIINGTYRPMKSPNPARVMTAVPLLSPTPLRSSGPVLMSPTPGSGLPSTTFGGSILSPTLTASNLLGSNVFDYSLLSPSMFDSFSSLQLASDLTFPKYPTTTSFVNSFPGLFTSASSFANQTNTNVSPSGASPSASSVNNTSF
Of the large screens only hits and unclear results are named; the others gave an inactive call. This is a sample that favours compounds with a hit; in the whole collection about 2.3% have one here.

CCOCCCNC(=O)c1cn(CC)c2ccc(S(=O)(=O)N3CCC(C)CC3)cc2c1=O	Bcl-xL primary 37 (no result: Mcl-1 Bim block, Mcl1 Bid PPI, Mcl1 Noxa PPI)
CC1CCCCC1NC(=O)c1ccc2c(c1)[nH]c(=O)n2C1CCCC1 (centres undefined)	Mcl1 Noxa PPI 82
COc1ccc(CCNCc2cc3ccc(C)cc3[nH]c2=O)cc1OC	none (no result: Mcl-1 Bim block, Mcl1 Bid PPI, Mcl1 Noxa PPI)
COc1cc(/C=N/NC(=O)c2cc(-c3ccco3)nc3ccccc23)cc(OC)c1O	Mcl1 Noxa PPI 82.0 (no result: Mcl-1 Bim block)
CCC1CSC(Nc2ccc(C(=O)/C=C/c3ccc(Br)cc3)cc2)=N1 (centres undefined)	none
O=c1onc(-c2ccccc2Cl)n1-c1ccccc1Cl	none (no result: Mcl-1 Bim block, Mcl1 Bid PPI, Mcl1 Noxa PPI)
COc1ccc(NC2c3ncccc3C(=O)N2Cc2ccccc2)c(OC)c1 (centres undefined)	Mcl1 Bid PPI 64.0
COC(CNC(=O)c1c[nH]c2ccc(S(=O)(=O)N(C)c3ccc(F)cc3)cc2c1=O)OC	none (no result: Mcl-1 Bim block, Mcl1 Bid PPI, Mcl1 Noxa PPI)
CC(C(=O)NC1CCCC1)N(Cc1ccco1)C(=O)c1snc(C(=O)NC2CCCC2)c1N (centres undefined)	Mcl1 Noxa PPI 90
CC(=O)c1cccc(NC(=O)Nc2cc3sccc3n2C)c1	Mcl1 Noxa PPI 70.9
Nc1c(C(=O)N/N=C/c2cccnc2)oc2nc(-c3ccccc3)cc(-c3ccco3)c12	none (no result: Mcl-1 Bim block)
Cc1cc(C)cc(C(=O)NCC(=O)N2CCC(C(N)=O)CC2)c1	none (no result: Bcl-xL primary, Mcl-1 Bim block, Mcl1 Bid PPI, Mcl1 Noxa PPI, MCL1 BIM primary)
Cc1nc(COc2ccccc2Cl)sc1-c1ccnc(N)n1	Mcl1 Bid PPI 55 (no result: Mcl-1 Bim block)
Cc1ccccc1C1c2[nH]c3ccccc3c2C[C@H]2C(=O)N(c3ccccc3C(=O)NCCCN3CCOCC3)C(=O)N12 (some centres undefined)	none (no result: Mcl-1 Bim block, Mcl1 Bid PPI, Mcl1 Noxa PPI)
Cc1sc2nc(CN3CCN(c4ccc(O)cc4)CC3)[nH]c(=O)c2c1C	Mcl1 Noxa PPI 67 (no result: Mcl-1 Bim block)
CN(C)c1ccc(NS(=O)(=O)c2ccc(-c3csnn3)cc2)cc1	none (no result: Mcl-1 Bim block)
Cc1ccc(C(=O)NCCNC(=O)c2ccc(F)cc2)cn1	none (no result: Mcl-1 Bim block, Mcl1 Bid PPI, Mcl1 Noxa PPI)
CCOC(=O)c1sc(N)nc1-c1ccccc1	none
O=C(O)c1cccc(-c2ccc(/C=c3/sc4nc5ccccc5n4c3=O)o2)c1	Mcl1 Noxa PPI 88.9 (no result: Mcl-1 Bim block)
COc1ccc(/C=C/C(=O)Nc2ccncc2)cc1OC	none
COc1ccc(C2=Nc3cccc4cccc(c34)N2)cc1	none
O=C1COc2ccc(C(=O)COC(=O)c3cc(S(=O)(=O)N4CCOCC4)ccc3F)cc2N1	Bcl-xL primary 60.2 (no result: Mcl-1 Bim block, Mcl1 Bid PPI, Mcl1 Noxa PPI)
c1ccc(NC2=Nc3cccc4cccc2c34)cc1	none
O=C1/C(=C\c2cccc([N+](=O)[O-])c2O)SC(=S)N1Cc1ccccc1	none (no result: Mcl-1 Bim block, Mcl1 Bid PPI, Mcl1 Noxa PPI)
Cc1occc1C(=O)N/N=C/c1ccc(N(C)C)cc1	Mcl1 Bid PPI 74.4 (no result: Mcl-1 Bim block)
COc1ccc(-c2nnc(Nc3nc4c(OC)cccc4s3)o2)cc1	Mcl1 Bid PPI 56, Mcl1 Noxa PPI 57
CC(=O)c1cccc(NC(=O)Nc2cccs2)c1	none
COc1ccc(/C=N/NC(=O)c2ccc(Cn3cc([N+](=O)[O-])cn3)o2)cc1O	none
CCn1c(SCC(=O)N2CCN(C)CC2)nc2c1c(=O)n(C)c(=O)n2C	none (no result: Mcl-1 Bim block, Mcl1 Bid PPI, Mcl1 Noxa PPI)
C[C@H](CO)N1C[C@H](C)[C@@H](CN(C)Cc2ccncc2)Oc2c(NS(=O)(=O)c3cn(C)cn3)cccc2C1=O	none (no result: Bcl-xL primary, Mcl-1 Bim block, Mcl1 Bid PPI, Mcl1 Noxa PPI, MCL1 BIM primary)
COc1ccc(/C=N/Nc2ccc([N+](=O)[O-])cc2)cc1Cn1cc([N+](=O)[O-])cn1	Mcl1 Bid PPI 58.3, Mcl1 Noxa PPI 72.0
O=C(/C=C/N1CCOCC1)c1cc2ccccc2o1	Mcl1 Bid PPI 75
CCn1c(SCC(=O)N2CCCC2)nc2c1c(=O)n(C)c(=O)n2C	Bcl-xL primary 52
N#Cc1ccc(CO/N=C/c2ccccc2)cc1	Mcl1 Bid PPI 89
COc1cccc(-n2c(SCc3ccccn3)nc3c(c2=O)SCC3)c1	Mcl1 Bid PPI 82.1
O=C(O)c1ccccc1NC(=S)NC(=O)c1sc2ccccc2c1Cl	Mcl1 Noxa PPI 57.8
CCCSc1nnc(NC(=O)CSc2sc3c(O)cc(=O)[nH]c3c2C#N)s1	none (no result: Mcl-1 Bim block, Mcl1 Bid PPI, Mcl1 Noxa PPI)
CCOc1ccccc1C(=O)NC1CC2CCCC(C1)N2C1CC1 (centres undefined)	Mcl-1 Bim block 42
CCC1CSC(Nc2ccc(C(=O)/C=C/c3ccc(OC)c(OC)c3)cc2)=N1 (centres undefined)	Mcl1 Noxa PPI 68
COc1ccc(-c2ccc(/C=C3/C(=N)N4C=CSC4=NC3=O)o2)c([N+](=O)[O-])c1	Mcl1 Bid PPI 75, Mcl1 Noxa PPI 83
CC(C)OC(=O)Nc1ccc2c(c1)N(C(=O)N1CCN(C)CC1)c1ccccc1CC2	Mcl1 Noxa PPI 51.4 (no result: Mcl-1 Bim block)
COc1cc2[nH]c(=O)n(CCC(=O)N3CCN(Cc4ccccc4)CC3)c(=O)c2cc1OC	none
CCN(C(=O)C(C)Sc1ccc(S(=O)(=O)N2CCOCC2)cn1)c1ccccc1 (centres undefined)	none (no result: Mcl-1 Bim block, Mcl1 Bid PPI, Mcl1 Noxa PPI)
CC[C@@]1(C(=O)OC)N[C@H](CN(C)C(=O)Nc2ccc(C(F)(F)F)cc2)[C@@H]2C(=O)N(C)C(=O)[C@@H]21	none (no result: Bcl-xL primary, Mcl-1 Bim block, Mcl1 Bid PPI, Mcl1 Noxa PPI, MCL1 BIM primary)
Cc1csc2nc(CSc3nc4ccccc4o3)cn12	Mcl1 Noxa PPI 51
CN(C(=S)NC(=O)c1ccccc1)c1c(N)n(Cc2ccccc2)c(=O)[nH]c1=O	none (no result: Mcl-1 Bim block)
COc1ccc(C(=O)NCCS(=O)(=O)NC(C)c2ccccc2)cc1 (centres undefined)	none (no result: Mcl-1 Bim block, Mcl1 Bid PPI, Mcl1 Noxa PPI)
O=C(C1=C(O)C(=O)N(CCc2ccccc2)C1c1ccncc1)c1cc2ccccc2o1 (centres undefined)	none
O=C(CCS(=O)(=O)c1ccccc1)Nc1ccccc1-c1nc2ccccc2s1	Mcl1 Bid PPI 75.4
O/C(=C\c1nc2ccccc2[nH]1)c1cccs1	none (no result: Mcl-1 Bim block, Mcl1 Bid PPI, Mcl1 Noxa PPI)
Cc1ccc2oc(-c3ccc(C)c(NC(=S)NC(=O)c4cccs4)c3)nc2c1	Mcl1 Bid PPI 52.8
Cc1cccc(N(CC(=O)NC2CCCC2)C(=O)c2cc3cc4cccc(C)c4nc3s2)c1C	Mcl1 Bid PPI 67
CC(C)c1nnc(N2C(=O)C(O)=C(C(=O)c3cccs3)C2c2ccccc2)s1 (centres undefined)	none (no result: Bcl-xL primary, MCL1 BIM primary, GLD-1 RNA inh)
Cc1ccc(C)c(S(=O)(=O)N2CCN(C(=O)CCCc3c[nH]c4ccccc34)CC2)c1	none (no result: Mcl-1 Bim block, Mcl1 Bid PPI, Mcl1 Noxa PPI)

Screening results deposited in PubChem by several laboratories.
